# From PubChem BioAssay (NCATS)
# A number with no mark means an inactive call. Results filed as inconclusive are left out. A call without a number means that no potency is given here. The source made the active and inactive calls. The call rests on the fitted dose curve; in most records, active means well fitted curve in the direction sought with a large enough effect; inconclusive means small, poorly fitted or top-dose-only effect, or another doubt; inactive means no such curve, though single readings can be large; an effect the other way counts as inactive or inconclusive.
# Assays:
# [1] = target: Glutathione peroxidase 1 (Homo sapiens) (UniProt P07203); experiment: Primary qHTS Assay for Inhibitors of Recombinant Selenoprotein Glutathione Peroxidase 1 (GPX1) (AID 1845191); further: nearly all actives have a fitted effect of over 65% in size
# Glutathione peroxidase 1 (Homo sapiens), sequence (P07203 whole entry, looked up): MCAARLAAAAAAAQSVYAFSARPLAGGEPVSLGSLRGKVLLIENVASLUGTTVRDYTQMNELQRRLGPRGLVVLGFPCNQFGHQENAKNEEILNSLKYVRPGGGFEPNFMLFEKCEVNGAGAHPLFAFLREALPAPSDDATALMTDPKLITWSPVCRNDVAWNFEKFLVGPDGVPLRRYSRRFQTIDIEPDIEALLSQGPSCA
# How it was run: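 Recombinant GPX1 (10 nM final) was preincubated with compound for 30 min at room temperature, then reacted with 1 mM GSH, 0.5 mM CHP, 0.5 mM NADPH and 100 nM glutathione reductase; NADPH fluorescence (340/450 nm) was read at 0 and 15 min.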
# [2] = target: Phospholipid hydroperoxide glutathione peroxidase GPX4 (Homo sapiens) (UniProt P36969); experiment: Primary qHTS Assay for Inhibitors of Recombinant Selenoprotein Glutathione Peroxidase 4 (GPX4) (AID 1845192); further: nearly all actives have a fitted effect of over 65% in size
# Phospholipid hydroperoxide glutathione peroxidase GPX4 (Homo sapiens), sequence (P36969 whole entry, looked up): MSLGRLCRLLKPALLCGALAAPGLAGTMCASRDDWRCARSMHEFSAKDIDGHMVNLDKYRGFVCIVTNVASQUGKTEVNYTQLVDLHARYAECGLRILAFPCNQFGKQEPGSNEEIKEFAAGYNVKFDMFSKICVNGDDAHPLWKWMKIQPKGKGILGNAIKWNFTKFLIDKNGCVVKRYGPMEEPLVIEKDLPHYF
# How it was run: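 GR-coupled readout: 100 nM GR, 1 mM GSH, 0.5 mM NADPH; NADPH fluorescence (ex 340/em 450 nm) read at t=0 and after 15 min RT. GPX4 200 nM, preincubated 30 min with compound; substrate 0.5 mM CHP.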
# [3] = target: Luciferin 4-monooxygenase (Photinus pyralis) (UniProt P08659); experiment: Primary firefly luciferase (FLuc) qHTS assay for identification of artifact compounds. (AID 1845220); further: nearly all actives have a fitted effect of over 60% in size
# How it was run: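 qHTS, 15 min compound preincubation with substrate (10 uM luciferin, 10 uM ATP) at RT, then 10 nM FLuc; 5 min; luminescence; % inhibition vs no-enzyme/DMSO controls, 4-parameter Hill fit.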
# [4] = Primary fluorescence-based thiol-reactive (MSTI) qHTS assay for identification of artifact compounds. (AID 1845221); further: nearly all actives have a fitted effect of over 65% in size; further: potency means the concentration at half of the fitted maximal effect;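 on activity change, negative = thiol reactive: series mostly up to about 54 µM; thiol-reactive compounds lower the probe fluorescence signal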
# How it was run: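 Compounds were incubated 1 h at room temperature in the dark with the MSTI probe (4 uM) in PBS pH 7.4, 2% DMSO. Signals were normalized between Acetyl-MSTI and MSTI.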
# [5] = tested on: Nanoluciferase (engineered Oplophorus gracilirostris luciferase); experiment: Primary Nanoluciferase (NLuc) qHTS assay for identification of artifact compounds. (AID 1845222); further: series mostly up to about 54 µM
# How it was run: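 Luminescence read-out of secreted NLuc in S16 cell conditioned medium (1:55); compounds tested with 15 min RT preincubation, then Nano-Glo substrate 1:100, 5 min. % inhibition vs no-enzyme and DMSO controls, 4-parameter Hill fit.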
# [6] = Primary redox qHTS assay for identification of artifact compounds. (AID 1845223)
# How it was run: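 Amplex Red (25 uM) and HRP (250 mU/mL) in HBSS, with compounds for 15 min, then 250 uM DTT for 30 min, room temperature, dark. Fluorescence 525/598 nm read; normalized to DMSO and 10 uM DA3003; Hill fit.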
SMILES,Potency [1],Potency [2],Potency [3],Potency [4],Potency [5],Potency [6],outcome [3],"activity change, negative = thiol reactive [4]","activity, negative = inhibition [5]",redox activity (% of DA3003) [6]
CNS(=O)(=O)CC1CCC(N(C)c2ncnc3[nH]ccc23)CC1 (stereo not given),inactive,inactive,inactive,inactive,inactive,inactive,–,–,–,–
CCN(CC)Cc1ccc(C(=O)N(CCc2ccccc2OC)[C@@H]2CCNC2)cc1,inactive,inactive,inactive,inactive,inactive,inactive,–,–,–,–
O=C1NC(Cc2c[nH]c3ccccc23)C(=O)NC1Cc1cnc[nH]1 (stereo not given),inactive,inactive,inactive,inactive,inactive,inactive,–,–,–,–
C=C(C)C(=O)O[C@H]1C[C@@](C)(O)C(=O)CC(O)/C(C)=C\[C@H]2OC(=O)C(=C)[C@H]12 (stereo not given in full),inactive,inactive,inactive,2.93 µM (active),inactive,inactive,–,–,–,–
CNC(=O)c1ccccc1Nc1nc(Nc2ccc(N3CCNCC3)cc2)ncc1Cl,inactive,inactive,inactive,3.36 µM (active),inactive,inactive,–,–,–,–
CC(=O)O[C@@H](CO[C@@H]1O[C@H](CO)[C@H](O)[C@H](O)[C@H]1O)[C@]1(C)C=C2CC[C@@H]3C(C)(C)[C@@H](O)CC[C@@]3(C)[C@@H]2CC1,inactive,inactive,inactive,inactive,inactive,inactive,–,–,–,–
CCOC(=O)CCN(C(=O)c1ccc2c(c1)nc(CNc1ccc(C(=N)N)cc1)n2C)c1ccccn1,inactive,inactive,inactive,inactive,inactive,inactive,–,–,–,–
CC12CCC(C(OC3OC(COC4OCC(O)(CO)C4O)C(O)C(O)C3O)C1)C(C)(C)O2 (stereo not given),inactive,inactive,inactive,inactive,inactive,inactive,–,–,–,–
C=C1CCC2C(C)(C(=O)OC)CCCC2(C)C1CCC(C)CC(=O)O (stereo not given),inactive,inactive,inactive,inactive,inactive,inactive,–,–,–,–
Cc1ccc(Cc2c(C)nc3nc(SCC(=O)NCCN4CCNCC4)nn3c2C)cc1,inactive,inactive,inactive,inactive,inactive,inactive,–,–,–,–
O=C(CCCCN1CCOCC1)Nc1ccc(-c2cccnc2)cc1,inactive,inactive,inactive,inactive,inactive,inactive,–,–,–,–
C/C1=C\CCC(C)CCO[C@@H]2O[C@H](CO[C@@H]3OC[C@H](O)[C@H](O)[C@H]3OC1=O)[C@@H](O)[C@H](O)[C@H]2O (stereo not given in full),inactive,inactive,inactive,8.22 µM (active),inactive,inactive,–,–,–,–
CC12CCC(OC3OC(CO)C(O)C(OC4OC(CO)C(O)C(O)C4O)C3O)CC1CCC1C2CCC2(C)/C(=C3/COC(=O)C3)CCC12O (stereo not given),inactive,inactive,inactive,inactive,inactive,inactive,–,–,–,–
O=C1CCC(=O)N(O)CCCCCNC(=O)CCC(=O)N(O)CCOCCNC(=O)CCC(=O)N(O)CCCCCN1,inactive,inactive,inactive,inactive,inactive,inactive,–,–,–,–
COc1cc(/C=C/C(=O)OC[C@H]2O[C@@](CO)(O[C@H]3O[C@H](CO)[C@@H](O)[C@H](O)[C@H]3O)[C@@H](OC(=O)/C=C/c3ccc(O)c(OC)c3)[C@@H]2O)ccc1O,inactive,inactive,inactive,3.54 µM (active),inactive,inactive,–,–,–,–
C[C@@H]1O[C@@H](O[C@@H]2CO[C@@H](O[C@H]3CC[C@@]4(C)C(CC[C@]5(C)C4CC=C4[C@@H]6CC(C)(C)CC[C@]6(C(=O)O[C@@H]6O[C@H](CO)[C@@H](O)[C@H](O)[C@H]6O)CC[C@]45C)[C@]3(C)CO)[C@H](O)[C@H]2O[C@@H]2O[C@H](CO)[C@@H](O)[C@H](O)[C@H]2O)[C@H](O)[C@H](O)[C@H]1O (stereo not given in full),inactive,inactive,–,–,–,–,inactive [at 11.6 µM],216% [at 11.5 µM],-0.413% [at 11.6 µM],7.97% [at 11.5 µM]
C[C@H]1CC(=O)Nc2cccc(-c3cnn(C(C)(C)C)c3)c2N1,inactive,inactive,inactive,inactive,inactive,inactive,–,–,–,–
N#Cc1cnc2cnc(NCc3cccnc3)cc2c1Nc1ccc(F)c(Cl)c1,inactive,inactive,inactive,inactive,inactive,inactive,–,–,–,–
NC1CCC(Nc2cc(-c3cccc(NCc4cccc(F)c4)n3)c(Cl)cn2)CC1 (stereo not given),inactive,inactive,inactive,inactive,inactive,inactive,–,–,–,–
CC(=O)O[C@@H]1[C@@H](O)[C@H](C)O[C@@H](O[C@H]2[C@@H]3C=CO[C@@H](O[C@@H]4O[C@H](CO)[C@@H](O)[C@H](O)[C@H]4O)[C@@H]3[C@@]3(CO)O[C@@H]23)[C@@H]1OC(=O)/C=C/c1ccccc1,inactive,inactive,inactive,inactive,inactive,inactive,–,–,–,–
